Source: the supplement of paper PMC10338343
± gives the standard deviation.

Tests used:
[1] = system: MILI (PIWIL2) piRISC loaded with L1MC piRNA (26 nt); assay: pre-steady-state target cleavage rate (min^-1); guide: L1MC piRNA 5'p-UAACUAAAUACUAUGCAAGCUGUAGG; higher = faster piRNA-guided slicing of the target
Method in brief: (§1)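 Active affinity-purified piRISC (1 nM) loaded with one synthetic guide was mixed with a transcribed, DNA-blocked target RNA library (0.1 nM), with or without 500 nM GTSF1 partner protein, in HEPES–potassium acetate buffer at 33 °C for 0–8 or 0–960 min. Uncleaved targets were sequenced, normalised to depth and to weakly complementary targets, and pooled across three trials, with k3 capped at 0.0001 min^-1. The pre-steady-state cleavage rate was determined with a burst-and-steady-state fit.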

[2] = system: EfPiwi piRISC loaded with L1MC piRNA (26 nt); assay: pre-steady-state target cleavage rate (min^-1); auxiliary factor: 500 nM Ephydatia muelleri Gtsf1; guide: L1MC piRNA 5'p-UAACUAAAUACUAUGCAAGCUGUAGG; MIWI and MILI are mouse PIWI proteins and EfPiwi is from a freshwater sponge; tags in brackets are library labels; higher = faster piRNA-guided slicing of the target
Method in brief: as §1

[3] = auxiliary factor: 500 nM mouse GTSF1
[4] = auxiliary factor: none (no GTSF1)

| Sequence | pre-steady-state target cleavage rate [1, 3] | pre-steady-state target cleavage rate [1, 4] | pre-steady-state target cleavage rate [2] |
| --- | --- | --- | --- |
| UCCUGGAACAGCUUGCAUUGUAAUUAGUUA | 0.184 ± 0.023 | 0.00389 ± 0.0028 | 0.00225 ± 0.0022 |
| UCCUCCUACAGCUUGCAAGUAUUUAGUUA | 0.155 ± 0.017 | 0.00449 ± 0.0021 | 0.00641 ± 0.0026 |
| UCCUCCUAGAGCUUGCAUAGUAAUUAGUUA | 0.264 ± 0.029 | 0.00317 ± 0.0031 | 0.011 ± 0.0039 |
| UCCUGGUACAGCUUGCUUAGUAAUUAGUUA | 0.128 ± 0.036 | 0.0116 ± 0.0032 | 0.00675 ± 0.0033 |
| UCCUGGAUGAUGCUUGCAUAGUAUUUAGUUA | 0.228 ± 0.023 | 0.00923 ± 0.0034 | 0.0738 ± 0.022 |
| UCCUGCUACUGCUUGCAUAGUAUUUUGUUA | 0.138 ± 0.024 | 0.00318 ± 0.0029 | 0.0061 ± 0.0024 |
| UCCUGGAUGAGCUUCAUAGUAUUUAGUUA | 0.0977 ± 0.012 | 0.00515 ± 0.002 | 0.00394 ± 0.0033 |
| UCCUCCUACAGCUUGAAUAGUAUUUAGUUA | 0.283 ± 0.015 | 0.00723 ± 0.002 | 0.0651 ± 0.017 |
| UCCUCCUACAGCUUAGCAUAGUAUUUAGUUA | 0.314 ± 0.017 | 0.0112 ± 0.0024 | 0.0919 ± 0.025 |
| UCCUGCAACAGCUUGGAUAGUAUUUAGUUA | 0.251 ± 0.011 | 0.00806 ± 0.0021 | 0.0256 ± 0.0066 |
| UCCUGGAUGAGCUUGCGUAGUAUUUAGUUA | 0.119 ± 0.016 | 0.0108 ± 0.0025 | 0.00425 ± 0.0038 |
| UCCUGGAUGUGCUUGCAUAGUAUUUAGUUG [g2:g20:cont:t1G] | 0.179 ± 0.022 | 0.00877 ± 0.0027 | 0.00803 ± 0.0029 |
| UCCUGGAUCAGCUUGUAUAGUAUUUAGUUA | 0.301 ± 0.015 | 0.0104 ± 0.0028 | 0.104 ± 0.021 |
| UCCUGGAACAGUUGCAUAGUAUUUAGUUA | 0.2 ± 0.014 | 0.00668 ± 0.0022 | 0.0543 ± 0.013 |
| UCCUCCUAGAGCUUGCAUAGUAUUUAGUAA | 0.201 ± 0.021 | 0.00313 ± 0.0024 | 0.00608 ± 0.0021 |
| UCCUGGAUCAGCUUGCAUGGUAUUUAGUUA | 0.285 ± 0.025 | 0.011 ± 0.0027 | 0.0193 ± 0.0038 |
| UCCUGGAACAGCUUGGAUAGUAUUUUGUUA | 0.203 ± 0.034 | 0.00404 ± 0.0026 | 0.00249 ± 0.0021 |

| Sequence | pre-steady-state target cleavage rate [1, 3] | pre-steady-state target cleavage rate [1, 4] | pre-steady-state target cleavage rate [2] |
| --- | --- | --- | --- |
| UCCUGGAUGAGUUGCAUAGUAUUUAGUUA | 0.108 ± 0.013 | 0.00501 ± 0.0019 | 0.00429 ± 0.002 |
| UCCUCGUACAGCUUGCUUAGUAUUUAGUUA | 0.286 ± 0.016 | 0.00785 ± 0.0024 | 0.0519 ± 0.012 |
| UCCUGCUACAGCUUGCAUAGUAUUAUAGUUA | 0.189 ± 0.021 | 0.00585 ± 0.0024 | 0.0103 ± 0.0037 |
| UCCUGGAACAGCUUAGCAUAGUAUUUAGUUA | 0.27 ± 0.019 | 0.00815 ± 0.0027 | 0.0218 ± 0.0061 |
| UCCUGGUACUGCUAGCAUAGUAUUUAGUUA | 0.174 ± 0.02 | 0.0113 ± 0.003 | 0.00467 ± 0.0022 |
| UCCUGGUACAGCUUUGCAUAGUAUUUAGUUA | 0.185 ± 0.018 | 0.0164 ± 0.0048 | 0.00974 ± 0.0035 |
| UCCUCCAACAGCUUGCUUAGUAUUUAGUUA | 0.262 ± 0.017 | 0.0066 ± 0.0021 | 0.0148 ± 0.0053 |
| UCCUGGUACACCAUGCAUAGUAUUUAGUUA | 0.176 ± 0.033 | 0.0052 ± 0.0033 | 0.00335 ± 0.0031 |
| UCCUGGAUCAGCAUGCAUAGUAUAUAGUUA | 0.297 ± 0.018 | 0.00579 ± 0.0027 | 0.00329 ± 0.0028 |
| UCCUGGAACAGCUUGCUUACUAUUUAGUUA | 0.0834 ± 0.011 | 0.0029 ± 0.0024 | 0.00758 ± 0.0029 |
| UCCUGGUACAGCUGGCAUAGUAUUUAGUUA | 0.199 ± 0.022 | 0.0121 ± 0.0031 | 0.0113 ± 0.0038 |
| UCCUCCUAGAGGUUGCAUAGUAUUUAGUUA | 0.205 ± 0.011 | 0.00716 ± 0.0022 | 0.0153 ± 0.0029 |
| UCCUCCUACACCUUGCAAAGUAUUUAGUUA | 0.118 ± 0.015 | 0.00739 ± 0.0022 | 0.0172 ± 0.007 |
| UCCUCCUACAGCUUGGAUAGUAUUUUGUUA | 0.164 ± 0.028 | 0.00424 ± 0.0026 | 0.00565 ± 0.0022 |
| UCCUGGAUGUUCUUGCAUAGUAUUUAGUUA | 0.0709 ± 0.01 | 0.0115 ± 0.003 | 0.173 ± 0.068 |
| UCCUGCUUCAGCUUGCAUAGUAAUUAGUUA | 0.253 ± 0.022 | 0.00622 ± 0.0021 | 0.00863 ± 0.003 |
| UCCUGGUUCAGCUUGCAUAGUAUUUAGUUA | 0.23 ± 0.022 | 0.0108 ± 0.0032 | 0.0765 ± 0.018 |
